The record followed here is the supplement of paper PMC10849652.

Of roughly 7,900 targets only a part is listed; those with a hit were picked by preference. About 0.6% of all pairs of compound and target were hits.

Sequence of UniProt Q7Z3J2 (Q7Z3J2 whole entry, looked up): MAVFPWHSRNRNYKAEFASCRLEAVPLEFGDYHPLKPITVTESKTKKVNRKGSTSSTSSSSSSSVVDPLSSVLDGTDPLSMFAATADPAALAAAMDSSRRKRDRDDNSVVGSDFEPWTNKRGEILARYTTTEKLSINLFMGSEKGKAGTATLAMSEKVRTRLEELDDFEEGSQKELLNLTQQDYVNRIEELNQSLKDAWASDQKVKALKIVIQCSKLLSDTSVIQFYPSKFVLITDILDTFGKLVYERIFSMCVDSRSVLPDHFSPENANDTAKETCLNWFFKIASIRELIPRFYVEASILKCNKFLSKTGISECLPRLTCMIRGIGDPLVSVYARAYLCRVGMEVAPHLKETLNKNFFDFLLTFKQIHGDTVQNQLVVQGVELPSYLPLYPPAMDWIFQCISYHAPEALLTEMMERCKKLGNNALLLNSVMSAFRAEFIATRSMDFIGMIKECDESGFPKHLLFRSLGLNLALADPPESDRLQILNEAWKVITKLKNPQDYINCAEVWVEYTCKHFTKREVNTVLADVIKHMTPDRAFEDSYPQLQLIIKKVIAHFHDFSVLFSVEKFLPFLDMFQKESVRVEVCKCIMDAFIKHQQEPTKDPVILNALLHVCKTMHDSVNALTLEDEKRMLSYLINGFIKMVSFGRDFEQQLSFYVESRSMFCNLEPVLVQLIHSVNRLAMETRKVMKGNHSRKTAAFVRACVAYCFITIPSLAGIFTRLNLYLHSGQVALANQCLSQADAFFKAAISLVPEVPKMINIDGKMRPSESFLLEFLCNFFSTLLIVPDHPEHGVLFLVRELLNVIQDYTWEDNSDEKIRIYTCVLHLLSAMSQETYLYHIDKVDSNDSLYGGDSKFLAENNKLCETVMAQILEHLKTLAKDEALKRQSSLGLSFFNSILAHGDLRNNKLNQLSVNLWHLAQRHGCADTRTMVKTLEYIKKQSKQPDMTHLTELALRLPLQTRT
Sequence of UniProt Q9UBK9 (Q9UBK9 whole entry, looked up): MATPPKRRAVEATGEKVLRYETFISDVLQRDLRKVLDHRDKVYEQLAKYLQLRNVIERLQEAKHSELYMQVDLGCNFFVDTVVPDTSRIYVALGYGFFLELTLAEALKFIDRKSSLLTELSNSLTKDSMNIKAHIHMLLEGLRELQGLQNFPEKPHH
Sequence of UniProt Q7Z7N9 (Q7Z7N9 whole entry, looked up): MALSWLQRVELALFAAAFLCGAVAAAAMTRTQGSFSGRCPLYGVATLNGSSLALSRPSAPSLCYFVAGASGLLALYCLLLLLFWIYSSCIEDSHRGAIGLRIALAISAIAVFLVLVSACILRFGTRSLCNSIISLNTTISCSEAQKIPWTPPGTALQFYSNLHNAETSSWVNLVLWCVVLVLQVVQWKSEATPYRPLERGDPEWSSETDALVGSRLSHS
Sequence of UniProt P98170 (P98170 whole entry, looked up): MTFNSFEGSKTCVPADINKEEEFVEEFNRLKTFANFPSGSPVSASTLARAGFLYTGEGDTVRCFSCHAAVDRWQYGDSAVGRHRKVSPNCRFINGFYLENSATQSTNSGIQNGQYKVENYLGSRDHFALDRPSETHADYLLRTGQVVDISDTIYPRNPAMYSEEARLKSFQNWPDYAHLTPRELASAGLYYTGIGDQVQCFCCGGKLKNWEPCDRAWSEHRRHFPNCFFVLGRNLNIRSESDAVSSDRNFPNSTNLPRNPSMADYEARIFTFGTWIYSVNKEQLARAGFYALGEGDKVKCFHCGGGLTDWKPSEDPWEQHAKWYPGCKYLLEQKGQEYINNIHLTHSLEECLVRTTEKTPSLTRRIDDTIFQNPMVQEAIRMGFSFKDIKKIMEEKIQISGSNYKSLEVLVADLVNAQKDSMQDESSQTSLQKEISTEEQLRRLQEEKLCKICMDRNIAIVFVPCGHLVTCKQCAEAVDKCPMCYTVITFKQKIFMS
Sequence of UniProt Q9NQ34 (Q9NQ34 whole entry, looked up): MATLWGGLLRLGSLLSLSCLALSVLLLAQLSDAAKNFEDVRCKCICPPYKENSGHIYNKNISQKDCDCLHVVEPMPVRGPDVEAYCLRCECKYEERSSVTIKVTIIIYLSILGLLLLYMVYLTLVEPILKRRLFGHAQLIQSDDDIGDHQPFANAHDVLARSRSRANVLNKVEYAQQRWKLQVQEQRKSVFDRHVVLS
Sequence of UniProt Q96DX7 (Q96DX7 whole entry, looked up): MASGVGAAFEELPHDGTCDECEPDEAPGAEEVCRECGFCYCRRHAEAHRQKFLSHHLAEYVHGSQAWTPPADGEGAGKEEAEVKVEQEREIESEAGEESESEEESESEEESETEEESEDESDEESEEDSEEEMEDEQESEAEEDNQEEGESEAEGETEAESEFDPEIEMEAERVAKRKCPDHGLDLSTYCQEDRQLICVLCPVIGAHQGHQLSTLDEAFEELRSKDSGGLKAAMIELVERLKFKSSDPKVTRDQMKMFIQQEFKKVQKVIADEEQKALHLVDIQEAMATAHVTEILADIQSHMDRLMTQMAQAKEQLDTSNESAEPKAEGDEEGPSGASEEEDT
Sequence of UniProt Q9HCN3 (Q9HCN3 whole entry, looked up): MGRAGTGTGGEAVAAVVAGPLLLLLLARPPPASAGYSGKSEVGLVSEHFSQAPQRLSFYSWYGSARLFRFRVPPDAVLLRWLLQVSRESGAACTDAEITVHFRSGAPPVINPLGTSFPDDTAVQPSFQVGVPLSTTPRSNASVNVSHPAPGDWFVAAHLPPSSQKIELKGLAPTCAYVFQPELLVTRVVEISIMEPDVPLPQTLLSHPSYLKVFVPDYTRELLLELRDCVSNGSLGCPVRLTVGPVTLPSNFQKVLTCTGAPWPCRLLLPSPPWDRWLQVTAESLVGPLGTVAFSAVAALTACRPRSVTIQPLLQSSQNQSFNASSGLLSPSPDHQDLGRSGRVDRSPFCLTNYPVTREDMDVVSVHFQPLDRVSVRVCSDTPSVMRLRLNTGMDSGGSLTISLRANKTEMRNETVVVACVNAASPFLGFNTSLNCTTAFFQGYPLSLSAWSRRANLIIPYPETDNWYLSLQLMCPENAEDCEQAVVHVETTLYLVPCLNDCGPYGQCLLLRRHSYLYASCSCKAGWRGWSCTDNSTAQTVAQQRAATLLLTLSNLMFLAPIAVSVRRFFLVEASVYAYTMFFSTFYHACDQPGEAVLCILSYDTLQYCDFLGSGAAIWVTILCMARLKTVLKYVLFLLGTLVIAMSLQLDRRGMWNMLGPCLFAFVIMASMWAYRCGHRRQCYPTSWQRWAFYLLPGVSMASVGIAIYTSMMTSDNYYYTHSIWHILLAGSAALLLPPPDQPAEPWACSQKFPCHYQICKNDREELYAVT
Sequence of UniProt Q9C037 (Q9C037 whole entry, looked up): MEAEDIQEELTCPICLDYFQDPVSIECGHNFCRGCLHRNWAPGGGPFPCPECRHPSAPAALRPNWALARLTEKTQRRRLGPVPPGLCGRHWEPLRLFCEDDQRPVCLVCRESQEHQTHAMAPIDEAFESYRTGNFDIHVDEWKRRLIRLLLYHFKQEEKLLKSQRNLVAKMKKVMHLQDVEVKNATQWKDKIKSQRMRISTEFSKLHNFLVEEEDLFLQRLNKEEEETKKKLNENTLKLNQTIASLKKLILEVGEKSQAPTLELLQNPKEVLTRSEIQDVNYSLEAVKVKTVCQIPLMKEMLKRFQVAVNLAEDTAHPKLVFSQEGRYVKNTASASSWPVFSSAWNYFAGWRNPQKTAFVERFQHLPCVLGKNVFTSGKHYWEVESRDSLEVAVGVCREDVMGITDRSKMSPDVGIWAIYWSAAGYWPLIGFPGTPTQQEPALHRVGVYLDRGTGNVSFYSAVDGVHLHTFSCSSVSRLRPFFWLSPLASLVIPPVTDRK
Sequence of UniProt A6NHL2 (A6NHL2 whole entry, looked up): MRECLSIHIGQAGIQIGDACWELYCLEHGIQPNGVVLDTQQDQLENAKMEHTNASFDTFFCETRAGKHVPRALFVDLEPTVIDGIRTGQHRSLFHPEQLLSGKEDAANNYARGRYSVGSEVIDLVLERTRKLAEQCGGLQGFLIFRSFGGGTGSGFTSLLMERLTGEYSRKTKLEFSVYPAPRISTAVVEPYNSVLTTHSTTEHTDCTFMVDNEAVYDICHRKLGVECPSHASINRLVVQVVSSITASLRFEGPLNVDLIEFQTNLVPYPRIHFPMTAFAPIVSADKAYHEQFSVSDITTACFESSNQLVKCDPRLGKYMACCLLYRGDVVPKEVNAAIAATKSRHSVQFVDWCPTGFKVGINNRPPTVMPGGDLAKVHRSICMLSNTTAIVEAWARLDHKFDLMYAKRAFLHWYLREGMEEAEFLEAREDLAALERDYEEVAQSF
Sequence of UniProt Q5U3C3 (Q5U3C3 whole entry, looked up): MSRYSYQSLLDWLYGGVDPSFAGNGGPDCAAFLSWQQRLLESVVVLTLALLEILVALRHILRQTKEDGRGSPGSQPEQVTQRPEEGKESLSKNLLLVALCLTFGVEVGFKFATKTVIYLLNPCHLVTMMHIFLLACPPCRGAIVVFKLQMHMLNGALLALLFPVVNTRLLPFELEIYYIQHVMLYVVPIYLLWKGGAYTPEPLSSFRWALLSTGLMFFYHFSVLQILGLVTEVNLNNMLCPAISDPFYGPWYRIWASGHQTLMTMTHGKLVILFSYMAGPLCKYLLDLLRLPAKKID
Sequence of UniProt Q86XT9 (Q86XT9 whole entry, looked up): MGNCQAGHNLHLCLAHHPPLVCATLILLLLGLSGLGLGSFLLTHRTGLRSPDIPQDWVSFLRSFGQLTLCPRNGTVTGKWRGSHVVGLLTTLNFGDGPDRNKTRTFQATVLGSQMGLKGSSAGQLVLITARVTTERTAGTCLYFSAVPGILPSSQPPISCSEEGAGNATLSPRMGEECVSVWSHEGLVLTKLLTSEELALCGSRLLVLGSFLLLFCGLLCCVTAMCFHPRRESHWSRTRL

Compound in the assay: Cc1nc(Nc2n[nH]c3c2CN(C(=O)N[C@H](CN(C)C)c2ccccc2)C3(C)C)c2sccc2n1
Kind of assay: log2 fold change, soluble protein after heating vs DMSO (PISA); higher = thermal stabilisation; K562 cells, 10 uM, 30 min; active = over 0.2 and 3.5 SD of the protein, either way, in both replicates (recomputed). Summed up: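 For each measurement, 10 μM compound was applied for 30 min to K562 cells at 2×10^6 cells/mL. Aliquots were heated for 3 min across 48°C-58°C, pooled, and extracted in PBS with 0.5% NP-40 at 4°C; the supernatant after 21,000xg for 90 min was soluble protein. This was quantified by TMTpro 16plex LC-MS/MS with channel sums equalised, and thermal stability was reported relative to control samples from duplicates, on a log2 fold-change scale.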
Consider TMEM164 (UniProt Q5U3C3), for which the log2 fold change is -0.021 (inactive).
The result for TRIM44 (UniProt Q96DX7) reads -0.023 (inactive); that for TUBAL3 (UniProt A6NHL2), 0.027 (inactive); that for TMEM8A (UniProt Q9HCN3), 0.071 (inactive).
The value for TRIM4 (UniProt Q9C037) was 0.101 (inactive); that for UXT isoform 2 (UniProt Q9UBK9) was -0.068 (inactive).
The value for TMEM9B (UniProt Q9NQ34) was 0.009 (inactive).
On to TMEM219 (UniProt Q86XT9), for which the log2 fold change is 0.216 (inactive).
As to VPS35L (UniProt Q7Z3J2), the log2 fold change is 0.101 (inactive).
The value for VPS13B (UniProt Q7Z7G8) was 0.049 (inactive); that for TMEM179B (UniProt Q7Z7N9) was -0.018 (inactive); that for XIAP (UniProt P98170) was 0.061 (inactive).
The value for VPS51 (UniProt Q9UID3) was -0.037 (inactive).
